In PubChem BioAssay AID652104 (National Center for Advancing Translational Sciences (NCATS), 2013):
About 7,200 (1.8%) of roughly 410,000 compounds were called active. Entries that show only a call come without a potency. Another 7% or so got no clear call; they are omitted. Calls follow the shape of the dose curve; as a rule, active = well fitted activation curve with a large enough effect; inconclusive = small, poorly fitted or top-dose-only effect, or another doubt; inactive = no such curve, though single readings can be large or run the other way. For the sample, actives were picked, then their nearest neighbours and some compounds at random.

Assay: qHTS of TDP-43 Inhibitors; also: nearly all actives have a fitted effect of over 50% in size
Conditions: TDP-43 expressing yeast growth rescue, BacTiter-Glo, 24 h; series mostly up to 46.1 µM
Procedure, shortened: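 Luminescence from BacTiter-Glo reports growth of TDP-43-expressing yeast after 24 hr at 30 deg C with compound. Cells were raffinose-pregrown to mid-log, then seeded in galactose medium at OD600=0.02.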
Potency is read from the fitted curve at half-maximal effect.

SMILES | Potency | growth rescue (activation)
Cc1cc2ccccc2n1CCNC(=O)COc1ccc2ccccc2c1 | 35.5 µM (active) | 
O=C(Nc1ccccc1N1CCCC1)c1ccc(F)c(S(=O)(=O)N2CCOCC2)c1 | inactive | 
Cc1ccc(Nc2c(-c3ccc(C)s3)nc3ccccn23)cc1 | inactive | 
Cc1ccccc1S(=O)(=O)NC(=O)C1(C)CCN1C(=O)C1(c2ccc(Cl)cc2)CC1 (stereo not given) | 28.2 µM (active) | 
CC1(C(=O)NCc2ccc(F)c(F)c2)Cc2c(-c3ccc4c(c3)OCO4)ccnc2O1 (stereo not given) | 35.5 µM (active) | 
C[C@@H]1NS(=O)(=O)c2cc(Cl)ccc2O[C@@H]1c1ccccc1 | 17.8 µM (active) | 
Cc1ccc(Cl)cc1N1CCN(S(=O)(=O)c2cc3[nH]c(=O)c(=O)[nH]c3cc2C)CC1 | inactive | 
CCC(Sc1nnc(-c2ccc(OC)cc2)c(-c2ccc(OC)cc2)n1)C(=O)NC1CCCCC1 (stereo not given) | inactive | 
CCN(CC)CCN(C)C(c1ccnc2ccccc12)c1nnnn1-c1ccc2c(c1)OCCO2 (stereo not given) | inactive | 
COc1ccccc1-c1n[nH]nc1C1=CC(=O)CC(C)(C)C1 | inactive | 
CCOC(=O)c1c(S(=O)(=O)N2CCCC(C(=O)NCc3cccc(C)c3)C2)c(C)n(C)c1C (stereo not given) | inactive | 
COc1ccc(C2=CC(c3ccccc3Cl)n3nc(-c4ccc(Cl)cc4)nc3N2)cc1 (stereo not given) | inactive | 
COc1ccccc1C(=O)Nc1c(C(=O)Nc2ccc(C)cc2)oc2ccccc12 | inactive | 
CC(=O)c1nc2ccccc2n1Cc1ccccc1 | 11.2 µM (active) | 
CSc1ccccc1NC(=O)CCS(=O)(=O)c1nc(-c2cccs2)cc(C(F)(F)F)n1 | inactive | 
Cc1cccc(C2CC(=O)Oc3c2c(=O)n(C)c2ccccc32)c1 (stereo not given) | inactive | 
O=C(NCc1nnnn1-c1ccc(Cl)cc1)c1ccc2c(c1)OCO2 | inactive | 
COC(=O)c1cc(NC(=O)c2sc3ccccc3c2Cl)cc(C(=O)OC)c1 | inactive | 
Cc1nc2ccc(NC(=O)N3CCC(c4ccccc4)C3)cc2nc1C (stereo not given) | inactive | 
CCCCOC(=O)/C(C#N)=C/c1ccc(-c2cccc(C(F)(F)F)c2)o1 | inactive | 
Cc1cccc(CNC(=O)c2sc(=O)n(Cc3ccccc3C)c2C)c1 | inactive | 
COc1cc(CNCCSc2nnnn2C)ccc1OCc1c(F)cccc1Cl | inactive | 

SMILES | Potency | growth rescue (activation)
O=C(CSc1nc2nccnc2c(=O)n1CCc1c[nH]c2ccccc12)Nc1ccccc1F | inactive | 
O=C(/C=C/c1ccc(Cl)c([N+](=O)[O-])c1)c1cccnc1 | 3.16 µM (active) | 
Cc1cc2c(cc3c(SCc4nc(-c5ccccc5)oc4C)nnc(C)n32)o1 | 17.8 µM (active) | 
Cc1nc(-c2ccc(F)cc2)c(CC(=O)Nc2cc(S(=O)(=O)N3CCCCC3)ccc2C)s1 | inactive | 
Cc1cc(OC(=O)c2ccc(OC(C)C)cc2)c([N+](=O)[O-])c(=O)[nH]1 | 22.4 µM (active) | 
CCCNC(=O)CCC(=O)N1Cc2ccccc2Oc2ncccc21 |  | 7.07% [at 9.22 µM] (inactive)
O=C(CSc1ccc2nnc(-c3ccccc3)n2n1)N1CCCc2ccccc21 | inactive | 
COc1ccc(-c2nc3cc(C)ccn3c2NC2CCCCC2)cc1SC1CCCCC1 | inactive | 
O=C(OCC(=O)N1CCOCC1)c1ccc2ccccc2c1 | inactive | 
O=C(CSc1nccn1-c1cccc(F)c1)NC1CCCC1 | inactive | 
CC1CCN(C(=O)CN(c2ccc(Oc3ccccc3)cc2)S(C)(=O)=O)CC1 | 12.6 µM (active) | 
CCC(=O)c1ccc(N2CCN(C(=O)c3cc([N+](=O)[O-])ccc3F)CC2)c(F)c1 | 12.6 µM (active) | 
CCN(CC)C(=O)CSc1nc2ccsc2c(=O)n1Cc1ccccc1Cl | inactive | 
CCN(CCCNC(=O)Cn1ncc2c([nH]c3ccccc32)c1=O)c1cccc(C)c1 | inactive | 
N#Cc1ccccc1Cn1cnc2nc3c(cc2c1=O)CCCC3 | inactive | 
CCOc1cc(/C=C2\SC(N3CCCC(C)C3)=NC2=O)ccc1O (stereo not given) | inactive | 
COC(=O)c1sc(N)c(C(=O)OC)c1COC(=O)CNS(=O)(=O)c1ccc(C)cc1 | inactive | 
O=C(COC(=O)Cc1ccc([N+](=O)[O-])cc1)NC1CCCCCC1 | inactive | 
COc1ccc(C)cc1Nc1n[n+](-c2ccccc2)c(-c2cccc(Cl)c2Cl)s1 | 35.5 µM (active) | 
COc1ccc(-c2noc(CSc3nnc(-c4ccccc4)n3-c3ccc(F)cc3)n2)c(OC)c1 | inactive | 
COc1ccc(C2(Nc3cccc(F)c3)C(=O)c3ccccc3C2=O)cc1 | inactive | 
Cc1cccc(NC(=O)CN(c2ccc(C(C)C)cc2)S(=O)(=O)c2c(C)nn(C)c2C)c1C | inactive | 

SMILES | Potency | growth rescue (activation)
CC(=O)c1ccc(NC(=O)CCc2nc(-c3ccc(C)cc3)no2)cc1 | inactive | 
CCN(CCCNC(=O)c1ccc(Sc2ccc(C)cc2)c(NC(C)=O)c1)c1cccc(C)c1 | inactive | 
COc1ccc(Nc2ncc(C(=O)N3CCN(c4ccccc4OC)CC3)c3ccccc23)cc1 | inactive | 
O=C1CC(c2ccc(F)cc2F)c2cc3c(cc2N1)OCO3 (stereo not given) | inactive | 
CC(C)(C)NC(=O)Cn1cnc2cc([N+](=O)[O-])ccc2c1=O | inactive | 
FC(F)Oc1ccccc1NC(=S)Nc1cccc(Cl)c1Cl | 17.8 µM (active) | 
Cc1nc2ccc(C(=O)N3CCSCC3)cc2s1 | inactive | 
CN(Cc1ccccc1)C(=O)c1cn(C)c2ccc(S(=O)(=O)N(C)C3CCCCC3)cc2c1=O | inactive | 
COc1cccc(CNC(=O)c2ccc3c(Cl)c4c(nc3c2)CCCC4)c1 | 15.8 µM (active) | 
Cc1ccc(Cn2c(=O)n(CCCC(=O)NCc3ccccc3Cl)c(=O)c3ccccc32)cc1 | inactive | 
Cc1cccc(C)c1NC(=O)N1CC(C)OC(C)C1 (stereo not given) | inactive | 
CCC(=O)Nc1ccc(C)cc1-c1nc2ccccc2n(Cc2ccccc2)c1=O | inactive | 
Cc1ccc2nc(NC(=O)c3nc(SCc4ccccc4F)ncc3Cl)sc2c1 | inactive | 
CC1CCC(N2CC(=O)N(CCC3=CCCCC3)C(c3ccc(F)cc3)C2=O)CC1 (stereo not given) | inactive | 
COc1ccc(-c2cn3c(C)c(C(=O)Nc4cc(C)cc(C)c4)sc3n2)cc1 | inactive | 
Cc1cccc(N2CCN(C(=O)c3oc(=O)c4ccccc4c3-c3ccccc3)CC2)c1C | inactive | 
CCOc1ccccc1Oc1cn[nH]c1-c1ccc(OC)cc1O | 22.4 µM (active) | 
C/C(=N\NC(=O)Cc1ccccc1[N+](=O)[O-])c1cccnc1 | inactive | 
C/C(=N\N)c1c(-c2ccccc2)c2cc(Br)ccc2[nH]c1=O | inactive | 
CCc1nc(Nc2ccc3nccnc3c2)c2oc3ccccc3c2n1 | inactive | 
Cn1nnnc1SCCNCc1ccc(Cl)c(Cl)c1 | inactive | 
CCOc1cccc2c1N[C@@H](c1ccc(C(=O)O)cc1)[C@H]1CC=C[C@@H]21 | inactive | 

SMILES | Potency | growth rescue (activation)
COc1ccccc1Nc1cc(C(=O)NCCCN(C)C2CCCCC2)c2ccccc2n1 | inactive | 
O=C(CCNC(=O)c1ccc(Cl)cc1)NC1CCCc2ccccc21 (stereo not given) | inactive | 
Cc1ccc(-c2nc(COC(=O)c3c(C)noc3C)cs2)cc1 | inactive | 
COC(=O)c1scc(-c2ccccc2)c1S(=O)(=O)Nc1ccccc1 | 12.6 µM (active) | 
Cc1ccc(Sc2ccc(NC(=O)c3ccc(F)cc3)cc2C#N)cc1 | inactive | 
CNC(=O)c1csc(Cc2c(Cl)sc3ccc(Cl)cc23)n1 | 20 µM (active) | 
COc1ccc(-c2nc3ccc(Br)cn3c2Cc2ccc(C)cc2)cc1OC | 15.8 µM (active) | 
Cc1ccc(COc2ccc(C(=O)NN)cc2)cc1 | 15.8 µM (active) | 
O=C1[C@@H]2C(c3cccnc3)=NO[C@@H]2C(=O)N1c1ccc(Cl)cc1Cl | 35.5 µM (active) | 
Cc1ccc(Cn2c(C)c3cnn(CC(=O)NCc4ccccc4)c(=O)c3c2C)cc1 | inactive | 
COC(=O)c1cnc(N2CCN(c3ccccc3OC)CC2)c2ccccc12 | inactive | 
COc1ccc(NC(=O)CN(C)C(=O)c2ccc(NC3CC3)c([N+](=O)[O-])c2)cc1 | inactive | 
CCCCNc1c(-c2cccc(Sc3ccc(OC)cc3)c2)nc2ccccn12 | inactive | 
CCn1nnc2cc(C(=O)Nc3ccc(C(=O)OC(C)C)cc3)ccc21 | 11.2 µM (active) | 
Cc1ccc2cc(/C=N/NC(=O)[C@@H]3CCCN3)c(Cl)nc2c1 | 4.47 µM (active) | 
N/C(=N\OC(=O)Cc1ccccc1[N+](=O)[O-])c1ccc(Br)cc1 | 15.8 µM (active) | 
CCN1CCN(C(=O)CN(C)S(=O)(=O)c2ccc3ccccc3c2)CC1 | inactive | 
O=S(=O)(c1ccccc1)N1CCC(c2ccccc2)CC1 | inactive | 
Cc1ccc(CCNC(=O)c2ccc3c(c2)nc2n3CCC(C)C2)cc1 (stereo not given) | inactive | 
COc1ccc(Br)cc1CN(C)CC(=O)Nc1cc([N+](=O)[O-])ccc1OC | inactive | 
O=C(Nc1ccccc1N1CCCCC1)c1cccc(F)c1 | 12.6 µM (active) | 
CCC(=O)N1CCc2cc(S(=O)(=O)NC(C(=O)Nc3ccc(C(C)=O)cc3)C(C)C)ccc21 (stereo not given) | inactive | 

SMILES | Potency | growth rescue (activation)
COc1ccc(-c2nc(CN3CCC(C(=O)NCCN(CC(C)C)CC(C)C)CC3)c(C)o2)cc1OC | inactive | 
Cc1cc(NC(=O)c2cc(-c3cccs3)on2)nn1Cc1ccc(Cl)cc1 | inactive | 
COc1ccc(-c2ccc(CN3C(C(C)C)C(=O)N(Cc4cn(CC5CCCCC5)nn4)CCS3(=O)=O)cc2)cn1 (stereo not given) | inactive | 
CC(=O)N(c1ccc2oc(=O)sc2c1)S(=O)(=O)c1ccc(C)cc1 | inactive | 
CCCN(CCC)CCNC(=O)c1ccc2c(c1)NC(=O)C(CS(=O)(=O)Cc1cccc(Br)c1)N2 (stereo not given) | inactive | 
O=C(/C=C/Nc1ccc(S(=O)(=O)Nc2cnc3ccccc3n2)cc1)c1cccnc1 | inactive | 
O=C1C=C(c2cccc(Br)c2)C[C@@H](c2ccc(F)cc2)C1 | 20 µM (active) | 
Cc1ccccc1-n1nc(SCC(=O)O)sc1=S | inactive | 
CC(C)(CNC(=O)Cc1ccc(Cl)cc1Cl)N1CCOCC1 | inactive | 
CCOC(=O)c1sc(NC(=O)/C=C/c2ccc(C(C)C)cc2)c(C(=O)OCC)c1C | inactive | 
COc1ccc(CN2CC(C(=O)NC3CCCCC3)CC2=O)cc1 (stereo not given) | inactive | 
CCN1CCN(Cc2c(O)ccc3oc(C)c(C(=O)Nc4ccc(C)cc4C)c23)CC1 | inactive | 
CCOc1ccccc1C(=O)NC1(C(F)(F)F)C(=O)Nc2c1c(=O)[nH]c(=O)n2-c1ccc(F)cc1 (stereo not given) | inactive | 
CCCCNc1c(-c2ccc(OC)c(Sc3ccc(OC)cc3)c2)nc2ccc(Cl)cn12 | 17.8 µM (active) | 
COc1ccc(C)cc1S(=O)(=O)NCCc1ccccc1 | inactive | 
Cc1nnc(NCc2ccccc2)c2c1nnn2Cc1ccc(F)cc1 | inactive | 
O=C(NNc1nc(N2CCCC2)nc(N2CCCC2)n1)c1ccccc1 | inactive | 
COc1ccc(-c2nc(Cn3c(=O)cc(C)c4c(C)nn(-c5ccccc5)c43)c(C)o2)cc1OC | inactive | 
Cc1ccc(CN2CCCn3nc(C(=O)NCc4ccccc4Cl)cc3C2=O)cc1 | inactive | 
S=c1[nH]nc(Nc2ccccc2)s1 | inactive | 
CCCn1c2ccccc2c2cnn(CC(=O)N3CCCC(C(=O)OCC)C3)c(=O)c21 (stereo not given) | inactive | 
Nc1[nH]c(C(=O)c2ccccc2)c(-c2ccncc2)c1C(=O)NCc1cccc2ccccc12 | inactive | 
